PubChem BioAssay (NCI)
Compounds without any hit were thinned out: in the full panel of roughly 83,000, 20% have a hit.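 Testing used 96-well plates and a 48-hour single-concentration exposure. Example: -40 means 40% of the starting cells died.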 Values without a mark were called inactive. Activity calls are given as the source filed them. Rule for the calls: active = growth percent below 10; inactive = the rest.

Test system: NCI-H23 lung
Experiment: NCI-60 one-dose screen, 48 h (100 = growth as untreated, 0 = no growth, -100 = all killed)
Details: 10 µM unless noted

SMILES | growth
COc1cc(NCCCN=C(N)N)c2ncccc2c1 | 14.1%
ClCCN(CCCl)c1nc(Cl)c(C2CC(c3ccccc3)=NN2c2cc(Cl)cc(Cl)c2)s1 (stereo not drawn) | 99.7%
CCCCCCCC(=O)OCC(=O)[C@]1(O)Cc2c(O)c3c(c(O)c2[C@@H](OC2CC(N)C(O)C(C)O2)C1)C(=O)c1c(OC)cccc1C3=O (stereo partly drawn) | -76.2% (active)
COC[C@@H]1C[C@@]2(C)[C@@H](CC[C@@H]3[C@@H]2CC[C@@]2(C)[C@H]3CC[C@]2(C)O)CC1=O | 108%
C[C@]12CC[C@@H]3c4ccc(Oc5nc(N6CC6)nc(N6CC6)n5)cc4CC[C@H]3[C@@H]1CCC2=O | 31.6%
O=C1OCC2=C1C(c1ccccc1)c1cc3c(cc1N2)OCO3 (stereo not drawn) | 16.1%
CCC1(C)CC(CCNCc2ccccc2O)(c2ccc(C)cc2)CCO1 (stereo not drawn) | 101%
ClCCN(CCCl)Cc1ccc(Nc2ccnc3cc(Cl)ccc23)cc1 | 36.6%
c1ccc(Nc2nc(-c3ccccc3)c[se]2)cc1 | 87.2%
CCN(CC)CCOC(=O)C(OC(C)C)(c1ccccc1)c1ccccc1 | 99.1%
CCCc1cc(O)c2c3c(c(=O)oc2c1)CN(C)CC3 | 54.5%
ClCCN(CCCl)c1ccc(/C=N/Nc2ncnc3nc[nH]c23)cc1 | 68.8%
CCC1(C(C)C)C(=O)NC(=S)NC1=O | 117%
CC(C)(N)Cc1ccccc1 | 113%
CC1(C)N=C(N)N=C(N)N1c1cccc(CCCCc2ccc(Cl)c(S(=O)(=O)F)c2)c1 | 28.4%
COc1cc(C=C2c3ccccc3C(=O)c3ccccc32)ccc1OCCCCOc1cc2c(cc1OC)C(=O)N1CCCC1C=N2 (stereo not drawn) | -52.7% (active)
C[CH2][Sn]([Cl])([Cl])[CH2]C.Oc1ccccc1C=NCCN=Cc1ccccc1O | 103%
COc1ccc(O)c(CNC(=O)CN2CCCC2=O)c1 | 103%
CCOC(=O)C(Cc1ccc(N(CCCl)CCCl)cc1)NC(=O)C(CC(C)C)NC(C)=O (stereo not drawn) | 17.1%

SMILES | growth
C[C@]12CC[C@H]3[C@@H](CC[C@]4(O)C[C@@H](O[C@@H]5O[C@H](CO)[C@@H](O[C@@H]6OC[C@@H](O)[C@H](O)[C@H]6O)[C@H](O)[C@H]5O)CC[C@]34C=O)[C@@]1(O)CC[C@@H]2C1=CC(=O)OC1 | -37.1% (active)
Clc1ccc2nnnn2n1 | 54.4%
CC1(C)N=C(N)N=C(N)N1c1ccc(CCCCc2ccc(Cl)c(S(=O)(=O)F)c2)c(Cl)c1 | 20.4%
CC(=O)[O][Hg][c]1c(N)c(C)cc(C)c1F | 48.6%
O=C(NCCN1CC1)C(=O)NCCN1CC1 | 90.5%
[Au+].[N-]=C=O.c1ccc(CN2[CH-]N(Cc3ccccc3)C(c3ccccc3)=C2c2ccccc2)cc1 | 79.5%
O=C(O)CNC(=O)C(Cl)(Cl)Cl | 106%
N#C[Se]Cc1cc(-c2ccccc2)n(-c2ccc(S(N)(=O)=O)cc2)n1 | -18% (active)
CCCCCC1(CCBr)C(=O)NC(=O)NC1=O | 109%
O=C(O)C(O)C(O)C1[O][Sb]([c]2ccc([N+](=O)[O-])cc2)[O]C1CO (stereo not drawn) | 101%
O=Cc1cn(Cc2ccc(Cl)cc2)c2ccccc12 | 84.9%
COc1cc(NC(C)CCCNC2CN3CCC2CC3)c2ncccc2c1 (stereo not drawn) | 84.5%
Cc1ccc(C(=O)NCCCOc2ccc(N)cc2Cl)cc1S(=O)(=O)F | 98.9%
CC(=O)OCC1O[C@@H]([S-])C(OC(C)=O)[C@H](OC(C)=O)[C@@H]1OC(C)=O.[Au+].c1ccc(CN2[CH-]N(Cc3ccccc3)C(c3ccccc3)=C2c2ccccc2)cc1 | 28.5%
O=C(Nc1ccc(Cl)cc1)Nc1nccs1 | 50.5%
Clc1ccc(COC(Cn2ccnc2)c2ccc(Cl)cc2Cl)cc1 (stereo not drawn) | 54.2%
CC1CCCC(C[N+](C)(C)C)C1=O (stereo not drawn) | 109%
CC(=O)/C=C/c1ccc2c(c1)OCO2 | 95.4%
O=C(O)c1ccc([S-])cc1.[Au+].c1ccc(CN2[CH-]N(Cc3ccccc3)C(c3ccccc3)=C2c2ccccc2)cc1 | -64.8% (active)
